FMDV inh – foot and mouth disease virus antiviral activity; Potency, µM (doses to about 57.9 µM), for the others: at the top dose activity change, negative = inhibition, most hits filed as inhibitors; 410,000 compounds, 1.2% hits; FMDV antiviral cell-based qHTS; calls by dose curve; tested in HEK293T cells; also: read-out not given here; potency is read from the fitted curve at half-maximal effect; nearly all actives have a fitted effect of over 45% in size
HCMV antiviral – human cytomegalovirus inhibition; activity change, negative = inhibition, % at 57.5 µM; HFF cells, HCMV-luciferase reporter, 72 h; active compounds read low; 410,000 compounds, 4.5% hits; in the data active = activity change below about -60%; inconclusive = no clear call, values can overlap the other calls; inactive = above about -39%
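After 16 h attachment at 37C, HFF cells received test compound and HCMV-luciferase (1 PFU/cell); reporter luminescence read 72 h later, data normalized against buffer-only and known inhibitor Salinomycin.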
Lassa entry inh – Lassa virus entry inhibition; 300,000 compounds, 1.2% hits; Lassa virus pseudotype entry inhibition, cell reporter; Potency, µM (top dose mostly 37.9 µM), inactives show at the top dose activity change, negative = inhibition, actives largely listed as inhibitors; AID 540256; calls by dose curve; tested in HEK293 cells; also: potency is read from the fitted curve at half-maximal effect; nearly all actives have a fitted effect of over 50% in size
FBPA Giardia inh – Giardia lamblia aldolase inhibition | A8B2U2 | Potency, µM (top dose mostly 59.6 µM), inactives show top-dose activity, negative = inhibition, hits mostly inhibitors | purified Giardia FBPA | 290,000 compounds, 0.71% hits; also: potency is read from the fitted curve at half-maximal effect; nearly all actives have a fitted effect of over 55% in size
Target sequence (A8B2U2 whole entry, looked up): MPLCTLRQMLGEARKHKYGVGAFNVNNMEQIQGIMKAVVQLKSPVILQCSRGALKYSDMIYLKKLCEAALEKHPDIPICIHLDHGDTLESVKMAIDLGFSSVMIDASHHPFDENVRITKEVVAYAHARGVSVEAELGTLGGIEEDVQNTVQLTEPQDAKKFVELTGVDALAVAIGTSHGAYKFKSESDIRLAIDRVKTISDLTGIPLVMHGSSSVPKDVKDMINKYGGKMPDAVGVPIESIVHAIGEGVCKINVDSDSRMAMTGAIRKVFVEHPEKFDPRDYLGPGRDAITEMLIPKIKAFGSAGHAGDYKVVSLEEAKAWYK
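Giardia FBPA (40 nM reagent) was preincubated 10 min at RT with compound (up to 57.5 uM final), then substrate plus GAPDH/TPI/NAD/arsenate coupling system with diaphorase/resazurin was added; resorufin fluorescence (525/598 nm) was read after 20 min.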
HCV inhibitor – HCV inhibition. Huh7.5.1 HCVcc-Cre infection, luciferase reporter, 44 h. Potency, µM (series often up to 41.8 µM), for inactives: top-dose activity change, negative = inhibition, usual class: inhibitors. 340,000 compounds, 3.4% hits; also: potency is read from the fitted curve at half-maximal effect
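Infectious HCV cell culture screen: compound-treated cells (1,000/well, pre-plated 4 h) are infected with HCVcc-Cre at roughly 0.5 moi and grown 44 h. Infection is quantified by luciferase signal after 15 min substrate incubation at room temperature.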
Marburg entry inh – inhibitors of Marburg virus binding or cell entry. Marburg virus pseudotyped entry inhibition, cell reporter. Potency, µM (titrated, usually from 37.8 µM), for inactives: top-dose activity change, negative = inhibition, most hits filed as inhibitors. 300,000 compounds, 1.8% hits. AID 540276; calls by dose curve; tested in HEK293 cells; also: potency is read from the fitted curve at half-maximal effect
Active calls of the source: *; ? = inconclusive; · = no result shown; [ ] = another dose, or the depositor's remark. Compounds with a hit are over-represented: about 8.3% of the library has one in this group of screens. Unless noted, calls follow the shape of the dose curve; as a rule, active = well fitted curve in the direction sought with a large enough effect; inconclusive = small, poorly fitted or top-dose-only effect, or another doubt; inactive = no such curve, though single readings can be large; an effect the other way counts as inactive or inconclusive. % is scaled to controls: 0 for no effect and ±100 for the full control effect.

SMILES	FMDV inh	HCMV antiviral	Lassa entry inh	FBPA Giardia inh	HCV inhibitor	Marburg entry inh
Cc1sc(NC(=O)c2ccccc2)c(C(=O)NCCN(C)C)c1C	19.7%	22.3	-24.6%	·	?	20.6µM*
c1cc(OCCN2CC2)ccn1	-0.8%	-100.0*	-24.4%	·	?	7.08µM*
CSc1ccc(NC(=O)Nc2cc(C)ccn2)cc1	-43.5%	5.9	7.08µM*	5.7%	-15.6%	7.08µM*
COc1ccc(NC(=S)Nc2ncccc2C)cc1OC	0.0%	-28.3	?	?	-7.5%	-4.8%[46.1 µM]
N[C@@H]1C(O)OC(CO)C(O)C1O (some centres undefined)	·	·	·	-0.2%	·	·
COC(=O)[C@H]1O[C@@H](c2cc(OC)c(C)c(OC)c2O)[C@H](C)[C@@H](O)[C@H]1C	·	·	·	-6.1%	·	·
Cc1ccc(N2CCN(C(=O)c3cnn(-c4ccc(F)cc4F)c3C3CCN(C(=O)OC(C)(C)C)CC3)CC2)c(C)c1	-21.7%	?	?	·	·	·
NC(=O)C(=CNc1nc(-c2ccc(Cl)c(Cl)c2)cs1)C(N)=O	·	·	·	17.7µM*	·	·
O=c1c2ccccc2nc(/C=C/c2cccnc2)n1CCc1ccccc1	-24.6%	-74.8*	?	2.9%	-15.4%	?
COc1ccc2c(c1)O[C@@H](c1cccc(C(F)(F)F)c1)[C@H](OC(=O)NCc1ccc3c(c1)OCO3)C2=O	·	·	·	2.5%	·	·
CCC(=O)Nc1cccc(C2=NOC3(C2)C[C@@H](C(N)=O)N(C(=O)CC(c2ccccc2)c2ccccc2)C3)c1 (some centres undefined)	27.3%	-66.7*	·	-2.7%	-13.9%	·
COc1ccc2oc(C(=O)Nc3ccc(S(=O)(=O)N(C)C4CCN(C)CC4)cc3)c(C)c2c1	?	-112.5*	·	·	11.2µM*	·
COc1ccccc1NC(=O)CC(c1ccc(OC(C)C)cc1)c1ccccc1OC (centres undefined)	-17.2%	?	-24.6%	0.3%	11.2µM*	?
O=c1cc(CN2CCN(C/C=C/c3ccccc3)CC2)c2cc(O)ccc2o1	?	-33.4	?	5.4%	?	-22.8%
COc1ccc(NC(=O)c2oc3ccc(S(=O)(=O)N(C)C4CCCCC4)cc3c2C)cc1Cl	-19.3%	-77.4*	11.9%[46.1 µM]	·	·	·
C=CCC(O)(/C=C/c1ccccc1)c1ccccc1 (centres undefined)	·	·	·	-2.9%	·	·
C/C=C(\C)C(=O)Nc1cccc(C2=NOC3(C2)C[C@@H](C(N)=O)N(C(=O)/C(C)=C/C)C3)c1 (some centres undefined)	1.7%	-67.6*	·	0.2%	5.6%	·
N#C/C(=C(/O)COC(=O)CSc1ccc(Cl)cc1)c1nc2ccccc2[nH]1	?	-80.7*	9.4%	-5.1%	0.3%	-13.2%
COc1ccc(NC(=O)c2oc3ccc(S(=O)(=O)N4CCCCC4)cc3c2C)cc1	17.8µM*	-34.2	?	·	·	·
COc1ccc(NC(=S)Nc2ccc(OCc3ccccc3)cc2)c(OC)c1	0.0%	-76.5*	-10.0%	-3.3%	?	?
N=C(C[C@@H](O)COc1ccccc1-c1ccccc1)N1CCCCC1	-29.8%	·	·	3.6%	·	·
COC(=O)C1=C(c2cc3ccccc3s2)C[C@@H]2CC[C@H]1N2C(=O)NCC1CC1	-29.0%	-32.4	·	·	?	·
Cc1c(NC(=O)c2ccc([N+](=O)[O-])o2)cccc1-c1nc2ncccc2o1	?	-86.5*	-4.6%	-14.6%	?	?
Cc1ccccc1OCC(=O)Nc1ccc2nc(SCC(=O)N3CCOCC3)sc2c1	28.2µM*	-78.2*	6.7%[46.1 µM]	·	·	-19.6%[46.1 µM]
COc1ccc(NC(=S)Nc2ncccc2C)c(OC)c1	·	-63.1*	-39.2%	-10.0%	-13.4%	-28.6%
SMILES	FMDV inh	HCMV antiviral	Lassa entry inh	FBPA Giardia inh	HCV inhibitor	Marburg entry inh
c1ccc2cc(CC3=NCCN3)ccc2c1	-6.0%	7.5	-0.5%	0.8%	5.5%	?
c1ccc(N2CCCCC2)c(Nc2nc3ccccc3n3cnnc23)c1	-26.7%	?	?	0.8%	6.31µM*	?
Cc1cc(C)cc(OC(C)C(=O)Nc2nonc2-c2ccc(Br)cc2)c1 (centres undefined)	-29.8%	-62.0*	10.8%[46.1 µM]	·	·	-2.9%[46.1 µM]
NC(=O)c1sc2nc3c(cc2c1N)CCC3	36.4%	-24.6	·	-5.9%	-1.4%	·
COc1cc2c(cc1OC)C(C)N(C(=O)C1COc3ccccc3O1)CC2 (centres undefined)	25.1µM*	-65.1*	?	-0.2%	?	?
Cc1cc(Nc2cc(F)c(F)c(F)c2)cc(=O)n1-c1cc(F)c(F)c(F)c1	·	-38.8	·	·	·	·
CCC(C)NC(=O)c1ccccc1NC(=O)C1CCN(S(=O)(=O)Cc2ccccc2)CC1 (centres undefined)	-8.8%	4.9	-12.2%[46.1 µM]	·	·	2.4%[46.1 µM]
COc1ccc(OC)c(S(=O)(=O)N2CC=C(c3c(C)n(CC(=O)N4CCCC4)c4ccccc34)CC2)c1	-22.7%	-12.7	-5.2%[46.1 µM]	·	·	4.2%[46.1 µM]
CCOC(=O)[C@@H]1CSCCS(=O)(=O)N1C(=O)[C@H](Cc1ccccc1)NC(=O)OC(C)(C)C	·	-5.0	·	·	·	·
CC(=O)OCC(NC(=O)C(C)NC(=O)OC(C)(C)C)C1OC(n2cc(F)c(=O)[nH]c2=O)C(OC(C)=O)C1OC(C)=O (centres undefined)	·	·	·	5.3%	·	·
CC(=O)N1CCc2c(sc(NC(=O)CSc3ccccc3)c2-c2nc3ccccc3s2)C1	-10.1%	-97.0*	-18.3%[46.1 µM]	·	·	·
COc1ccc(CNCCC(c2ccc(OC(C)C)cc2)c2ccccc2OC)cc1OC (centres undefined)	?	-98.5*	?	-0.2%	12.6µM*	?
C[C@H]1Cc2c(-c3ccccc3)nc3c(c2CO1)CN(C(=O)Nc1cccc(C#N)c1)CC3	·	·	·	-0.2%[12.9 µM]	·	-24.1%[14.2 µM]
OC(COc1ccccc1)CN1CCCCCC1 (centres undefined)	-9.4%	-35.2	-24.3%	-2.9%	-21.0%	?
COC(=O)Cc1nnn2c1CC(OC)c1cc(Br)ccc1-2 (centres undefined)	·	-30.6	·	·	·	·
COC(=O)C1=C(c2c(C)noc2C)C[C@@H]2CC[C@H]1N2C(=O)NCc1ccc(C(F)(F)F)cc1	-16.1%	19.1	·	·	?	·
COC(=O)C1=C(c2ccccc2)c2ccccc2S(=O)(=O)N1CC(=O)Nc1ccc(F)c(F)c1	-13.2%	-30.4	11.2µM*	·	·	?
CC(=O)Nc1sc2c(c1-c1nc3ccccc3s1)CN(C(C)C)CC2	-27.4%	-97.3*	·	·	·	·
CN(C)CCCNCC(=O)Nc1ccc(Cl)cc1C(=O)c1ccccc1	-8.0%	-3.6	-19.2%[46.1 µM]	?	?	11.2µM*
CCC(C(=O)Nc1ccc(S(=O)(=O)N(C)C2CCN(C)CC2)cc1)c1ccccc1 (centres undefined)	-13.4%	10.4	·	·	?	·
COC(=O)C1=C[C@H]([C@@H](C)[C@H](OC)c2ccccc2Br)[C@H]2[C@H]1c1ccccc1N2C	·	·	?	·	·	-15.6%[14.2 µM]
COC(=O)Cc1nnn2c1[C@H](C)[C@H](c1cccc(OC)c1OC)OCC2	·	26.6	·	·	·	·
CCCCn1c(C)cc2c(c1=O)C1O[C@](c3ccsc3)(Cc3ccccc31)O2	·	·	·	7.0%[12.9 µM]	·	·

Assay outcomes: PubChem BioAssay, National Center for Advancing Translational Sciences (NCATS)
